An excerpt weighted towards active compounds, which were near 10% of everything screened.
BAZ2B inh: blocks human BAZ2B; AlphaScreen BAZ2B-H3K14Ac peptide displacement; Potency, µM (top dose mostly 114 µM), without a hit: at the highest dose activity change, negative = inhibition, most hits filed as inhibitors; 4.4% of 360,000 active; also: potency is read from the fitted curve at half-maximal effect; % is scaled to controls: 0 for no effect and ±100 for the full control effect; nearly all actives have a fitted effect of over 60% in size
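BAZ2B (50 nM) with biotin-H3(5-23)K14Ac peptide (50 nM) in PBS pH 7.4, 0.01% Tween-20, preformed 30 min, then compound 30 min at room temperature; top concentration 110uM. AlphaScreen streptavidin donor/nickel chelate acceptor beads (10 ug/mL final), 20 min dark, signal read.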
JMJD2A Tudor: inhibitors of human JMJD2A Tudor domain; 4.4% of 390,000 active; Potency, µM (doses to about 114 µM), inactives show at the highest dose activity change, negative = inhibition, actives largely listed as inhibitors; O75164; AID 504339; AlphaScreen JMJD2A-Tudor / H3K4me3 peptide binding; also: potency is read from the fitted curve at half-maximal effect; % is scaled to controls: 0 for no effect and ±100 for the full control effect; nearly all actives have a fitted effect of over 50% in size
HP1b binding inh: inhibitors of HP1-beta chromodomain binding to methylated histone tails. 0.56% of 390,000 active. Potency, µM (top dose mostly 114 µM), for inactives: at the highest dose activity change, negative = inhibition, most hits filed as inhibitors. P83916. AID 540317. AlphaScreen HP1-beta / biotin-H3K9me3 peptide binding; also: potency is read from the fitted curve at half-maximal effect; nearly all actives have a fitted effect of over 70% in size
Target sequence (P83916 whole entry, looked up): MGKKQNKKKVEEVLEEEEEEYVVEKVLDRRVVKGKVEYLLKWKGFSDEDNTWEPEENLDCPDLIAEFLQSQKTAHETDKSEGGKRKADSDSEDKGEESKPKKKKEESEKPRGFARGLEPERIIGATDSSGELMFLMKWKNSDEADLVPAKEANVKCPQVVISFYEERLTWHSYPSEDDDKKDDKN
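HP1-beta protein (50 nM final) preincubated 30 min at room temperature with biotinylated H3(1-18)K9me3 peptide (50 nM) in PBS pH 7.4, 0.01% Tween-20, then compound added for 30 min. AlphaScreen streptavidin donor/nickel chelate acceptor beads (10 ug/mL final), 30 min dark, luminescence read.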
G9a inh: blocks human histone lysine methyltransferase G9a; Q96KQ7; G9a H3K9 monomethylation, AlphaScreen, 2 h; Potency, µM (highest dose often 102 µM), inactives show top-dose activity, negative = inhibition, hits mostly inhibitors; 8.8% of 350,000 active; AID 504332; also: potency is read from the fitted curve at half-maximal effect; % is scaled to controls: 0 for no effect and ±100 for the full control effect; nearly all actives have a fitted effect of over 75% in size
Target sequence (Q96KQ7 913-1193 limits assumed): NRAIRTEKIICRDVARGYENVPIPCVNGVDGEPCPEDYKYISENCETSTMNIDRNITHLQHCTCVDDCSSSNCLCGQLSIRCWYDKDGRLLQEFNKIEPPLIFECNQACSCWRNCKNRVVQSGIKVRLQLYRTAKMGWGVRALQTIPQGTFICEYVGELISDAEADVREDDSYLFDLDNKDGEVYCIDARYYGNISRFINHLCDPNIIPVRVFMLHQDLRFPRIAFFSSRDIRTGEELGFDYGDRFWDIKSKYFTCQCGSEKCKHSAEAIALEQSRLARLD
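G9a (20 nM) preincubated 15 min RT with compounds, then 500 nM biotinylated H3K9 peptide and 20 uM SAM added; 2 h RT reaction. Monomethyl-H3K9 product detected by AlphaScreen with anti-H3K9me1 antibody, streptavidin donor and anti-rabbit IgG acceptor beads.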
CtBP-E1A inh: CtBP/E1A binding inhibition. AlphaScreen GST-E1A/His-CtBP binding, 1536-well; active compounds read low. activity change, % (concentration not given with the values). 0.49% of 340,000 active. AID 651724; in the data active = activity change below about -65%; inconclusive = mostly about -30% to -63%; also: % is scaled to controls: 0 for no effect and ±100 for the full control effect
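GST-E1A and His-tagged CtBP (125 nM each as 5X stock) were preincubated with pin-transferred compound for 2 h at 37 °C in the dark, then glutathione donor and nickel acceptor beads were added for 1 h before AlphaScreen reading.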
Six1-Eya2 inh: blocks human Six1 binding to Eya2 | Q15475+O00167 | AlphaScreen GST-Six1/His-Eya2 binding, biochemical; active compounds read low | activity change, % (test concentration not listed) | 0.56% of 360,000 active | AID 651725; in the data active = activity change below about -65%; inconclusive = mostly about -30% to -63%; also: % is scaled to controls: 0 for no effect and ±100 for the full control effect
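GST-Six1 + His-Eya2 (5X stock: 250/500 nM); Tris pH 8.0, 300 mM NaCl, 0.05% BSA, 0.02% Tween 20; GSH donor/Ni acceptor beads; 1 h 37 °C dark; AlphaScreen readout.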
Starred values were filed as active, the others as inactive; ? = inconclusive; · = no result given; [ ] = dose if it differs, or a comment. Unless noted, calls follow the shape of the dose curve; as a rule, active = well fitted inhibition curve with a large enough effect; inconclusive = small, poorly fitted or top-dose-only effect; inactive = no such curve, though single readings can be large or run the other way.

SMILES	BAZ2B inh	JMJD2A Tudor	HP1b binding inh	G9a inh	CtBP-E1A inh	Six1-Eya2 inh
O=C1COc2ccc(C(=O)CSc3nnc(-c4cccs4)n3Cc3ccccc3)cc2N1	-8%	-15%	28%	?	-2	-3
Cc1ccc2nc(CCc3ccc(N)cc3)[nH]c2c1	?	?	-2%	35µM*	0	-19
CC(=O)c1ccc(N2Cc3ccccc3/C2=N\C(=O)Nc2ccc(Cl)cc2)cc1	10%	-5%	20%	5%[59 µM]	1	2
O=[N+]([O-])c1cccc2ccc(/C=C/c3ccc(Cl)cc3)nc12	57%	?	-31%	79µM*	?	-24
COc1ccc(S(=O)(=O)Nc2c(C)nc3nc(C)[nH]n3c2=O)cc1	11%	-5%	5%	-20%	-8	5
CCC(C)Sc1cc(-c2nc3cc(C)ccn3c2NC2CCCCC2)ccc1OC (stereo unspecified)	·	50µM*	-10%	·	-1	-16
CCCCSCc1nc2nc(Cl)c(Cl)nc2[nH]1	·	·	·	·	4	-1
CCOc1ccc(C2C(C(=O)c3ccco3)=C(O)C(=O)N2CCN2CCOCC2)cc1OCC (stereo unspecified)	-20%[57.1 µM]	-16%	23%	40µM*	-5	-2
CCN1CCN(c2ccc(S(=O)(=O)N3CCCCC3)cc2NC(=O)c2ccccc2)CC1	-11%	-15%	21%	10µM*	-3	5
CC[Si](CC)(CC)O[C@H]([C@@H](C)COCOC)[C@@H](C)COCc1ccc(OC)cc1	·	1%	26%	·	·	·
O=C(CSc1nc2ccccc2n1CCc1ccccc1)N1CCOCC1	6%	-3%	39%	50µM*	3	0
Cc1cc(C)cc(C(=O)Nc2ccc3[nH]c(=O)[nH]c3c2)c1	6%	-4%	19%	-39%	-9	-16
NC(=O)c1ccsc1NC(=O)COC(=O)c1ccc(Cl)nc1	17%	-13%	18%	-24%	-18	2
CCn1c(CNC(=O)c2ccc3c(c2)OCO3)nnc1SCC(=O)Nc1ccccc1F	-16%	-14%	-2%	-7%	1	-7
CCOc1ccc(CNc2cccc(SC)c2)cc1	40µM*	3.2µM*	45µM*	28µM*	-9	-8
Cc1nn(C)c(C)c1S(=O)(=O)NC1CCCC1	6%	0%	8%	·	-1	12
O=C(CCC(=O)N1CCOc2ccccc21)NCCCN1CCN(Cc2ccccc2)CC1	-17%	-23%	17%	15%	9	-1
COC(=O)CN(C)C(=O)CC1C(=O)NCCN1CC(C)(C)C (stereo unspecified)	11%	-3%	46%	-31%	-19	-1
Cc1c(-c2n[nH]c(=S)n2-c2ccc(C(F)(F)F)cc2)nnn1-c1ccccc1	-2%	?	-6%	10µM*	5	1
O=C(CSC1=NCCS1)Nc1ccc(F)cc1	0%	-27%	52%	12%	8	-29
O=C1C(Nc2ccccc2)=CC(c2ccc(Br)cc2)N1c1ccccc1 (stereo unspecified)	-3%	4%	38%	?	·	·
CCN(CC)CCCn1c(=S)[nH]c2ccccc2c1=O	-30%	56µM*	29%	?	0	-5
Cc1ccc(/C=C2\Sc3ccccc3C2=O)s1	8.9µM*	-27%	-16%	12%[0.501 µM]	-10	-28
Fc1cccc(Cl)c1/C=N/n1c(-c2cccnc2)n[nH]c1=S	?	3.2µM*	3%	?	-2	2
O=C(c1ccc(S(=O)(=O)N2CCC(c3nc4ccccc4s3)CC2)cc1)N1CCCCC1	·	-18%	22%	·	5	4
SMILES	BAZ2B inh	JMJD2A Tudor	HP1b binding inh	G9a inh	CtBP-E1A inh	Six1-Eya2 inh
CCOC(=O)c1c(NC(=O)Cc2ccccc2)sc2c1CCN(CC)C2	-7%	-23%	13%	·	3	-1
CC(Sc1cccc[n+]1[O-])C(=O)Nc1ccc(Oc2ccccc2)cc1 (stereo unspecified)	-37%	-17%	17%	40µM*	6	1
CCCCNS(=O)(=O)c1ccc2nc(SCC(=O)c3ccccc3OC)[nH]c2c1	0%	-16%	28%	35µM*	-12	-9
NS(=O)(=O)c1ccc(CCNC(=O)CSc2nc3ccccc3c(=O)n2CC2CCCO2)cc1 (stereo unspecified)	3%	0%	37%	54%	·	7
CC1(C)Nc2ccc(O)cc2-c2c1ssc2=S	45µM*	40µM*	50µM*	8.9µM*	-15	?
CC1CCN(c2ccc(-c3cccs3)nn2)CC1	7%	-11%	25%	30%	·	4
Cc1cccc(NC(=S)NNC(=S)NC2CCCCC2)c1C	-9%	-26%	-14%	1.3µM*	-11	-6
COc1ccc(CNc2nc3c(-c4ccccc4)nnn3c3ccccc23)cc1	-1%	-13%	44%	4%[59 µM]	·	·
N#Cc1ccc(CSc2nnc3[nH]c(=O)cc(N)n23)cc1	-22%	2%	16%	22µM*	-19	-9
O=C(CN1C(=O)CCSc2ccc(S(=O)(=O)N3CCCC3)cc21)NCc1ccccc1Cl	-4%	-21%	30%	8%	1	1
O=C(NCCCn1ccnc1)/C(=C/c1ccc(F)cc1)NC(=O)c1ccccc1	71µM*	-9%	9%	10%	2	-6
O=C(Nc1cccnc1Oc1ccc(Cl)cc1)c1cccc2ccccc12	1%	-1%	39%	42%	8	9
N#Cc1ccsc1NC(=O)CN1CCN(c2ccccc2)CC1	-9%	-17%	19%	-2%[59 µM]	-1	-4
CCOC(=O)/C(N=Nc1c(C)n(C)n(-c2ccccc2)c1=O)=C(/O)c1ccccc1	?	-1%	27%	5%	-5	-10
O=C(O)c1cc(S(=O)(=O)Nc2cc(Cl)ccc2Oc2ccccc2)ccc1O	-33%	-35%	10%	16µM*	0	8
Cn1c(-c2ccc(Br)o2)nc2cc(Br)ccc21	-34%	-17%	10%	?	9	-8
COC(=O)[C@]12CCCCC=C1N(CCC1=CCCCC1)C(=O)[C@H](CC(=O)N1CCN(C(=O)C3CC3)CC1)C2	·	·	·	·	0	-4
Cc1nnc(C)c2c(C)n(-c3ccc(Cl)c(N)c3)c(C)c12	-33%	?	-9%	56µM*	-5	5
Cc1ccc(-c2cn3c4c(=O)n(C)c(=O)n(C)c4nc3n2-c2cccc(Cl)c2)cc1	-1%	-5%	56%	2%[59 µM]	·	·
Cc1cc(=O)oc2c3c(ccc12)OCN(Cc1ccc(Cl)cc1)C3	9%	7%	28%	-50%[59 µM]	·	·
CC(C(=O)Nc1ccccc1C(=O)N1CCCC1)n1nnc2ccccc21 (stereo unspecified)	5%	-11%	3%	18µM*	3	0
COc1ccnc(CSC(N)=Nc2ccccc2OC)c1	?	45µM*	7%	8.9µM*	-29	-28
Cc1ccc(-c2nnc(SCc3ccc(C#N)cc3)n2Cc2ccco2)cc1	-35%	79µM*	7%	·	-6	-5
O=CN1CCN(C(=O)c2ccc([N+](=O)[O-])cc2)CC1	5%	3%	24%	6%[59 µM]	5	-5
